# Test results reported in PubChem BioAssay (NCI).
# The panel holds about 83,000 compounds, 20% with a hit somewhere; the sample as a whole holds those more often.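 Values shown are percent growth following 48 h exposure of cells in 96-well plates to a single concentration of compound; below 10 was considered active.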 Values without a mark were called inactive. Activity calls are given as the source filed them.
# Legend:
# Experiment in all cases: NCI-60 one-dose screen, 48 h (100 = growth as untreated, 0 = no growth, -100 = all killed)
# Settings in all cases: 10 µM unless noted
# SR leukemia = system: SR leukemia
# OVCAR-8 ovarian = system: OVCAR-8 ovarian
# OVCAR-5 ovarian = system: OVCAR-5 ovarian
# OVCAR-4 ovarian = system: OVCAR-4 ovarian
# SK-OV-3 ovarian = system: SK-OV-3 ovarian
# IGROV1 ovarian = system: IGROV1 ovarian
# OVCAR-3 ovarian = system: OVCAR-3 ovarian
# HS 578T breast = system: HS 578T breast
# NCI/ADR-RES ovarian = system: NCI/ADR-RES ovarian
# T-47D breast = system: T-47D breast
# BT-549 breast = system: BT-549 breast
# MDA-MB-435 melanoma = system: MDA-MB-435 melanoma
# SW-620 colon = system: SW-620 colon
# MCF7 breast = system: MCF7 breast
# HCT-116 colon = system: HCT-116 colon
# HCC-2998 colon = system: HCC-2998 colon
# KM12 colon = system: KM12 colon
Compound,growth (SR leukemia),growth (OVCAR-8 ovarian),growth (OVCAR-5 ovarian),growth (OVCAR-4 ovarian),growth (SK-OV-3 ovarian),growth (IGROV1 ovarian),growth (OVCAR-3 ovarian),growth (HS 578T breast),growth (NCI/ADR-RES ovarian),growth (T-47D breast),growth (BT-549 breast),growth (MDA-MB-435 melanoma),growth (SW-620 colon),growth (MCF7 breast),growth (HCT-116 colon),growth (HCC-2998 colon),growth (KM12 colon)
Cn1cc(-c2cc3ncnc(Nc4ccc(CC(=O)Nc5cc(C(C)(C)C)on5)cc4)c3s2)cn1,10.9%,40.7%,61.6%,34.7%,10.4%,11.1%,36.6%,15.6%,60.6%,30.7%,52.5%,40.7%,38.8%,41.5%,21.8%,99.1%,19.1%
CNCCCNc1nc2ccccc2c2c(=O)c3cc(F)ccc3sc12,-35.9% (active),28%,66.3%,19.9%,75.4%,41.4%,-1% (active),37.8%,21.4%,22.4%,86.7%,-85.3% (active),-71.4% (active),-44.8% (active),-67% (active),-88.3% (active),-44.4% (active)
O=c1c2cc(F)cc(Cl)c2sc2c(NCCCNCCO)nc3ccccc3c12,-6.83% (active),95.7%,93.7%,79.1%,93.9%,79.4%,96.1%,88.1%,89.2%,101%,82.4%,61.1%,-32% (active),64.6%,65.1%,60.9%,66.7%
Cc1nn(-c2ccccc2)c(-n2ccnc2)c1/C=N/Nc1nc(-c2ccc(F)cc2)cs1,49%,76.1%,105%,56%,81.4%,87.4%,84.8%,82.9%,79.2%,31.1%,75.3%,85.2%,88.4%,72.3%,67.8%,104%,90.4%
CCOC(=O)c1cn2ncnc(Oc3ccc(NC(=O)NCCN(CC)CC)c(Cl)c3)c2c1C,-26.6% (active),81%,80.8%,90.3%,92.1%,87.3%,68.6%,77.7%,77.6%,45.4%,81.9%,9.11% (active),28.7%,58.1%,36.5%,68.3%,96.4%
CC1=C([Se]CC(OC(=O)[C@@H](CSSC(C)(C)C)NC(=O)OC(C)(C)C)C(=O)NC(C)(C)C)C(=O)c2ccccc2C1=O (some centres undefined),22%,-73.7% (active),-75.8% (active),-92.9% (active),-100% (active),8.36% (active),-99.2% (active),-11.2% (active),-78.9% (active),-50.3% (active),-97.8% (active),-91.2% (active),-83.3% (active),-25.9% (active),-73.8% (active),-93.5% (active),-97.7% (active)
CCCCOc1nc2ccc(OC)cc2cc1-c1cc(-c2ccc(Cl)cc2)nc(-c2ccc(Cl)cc2)c1,107%,104%,98.7%,99.5%,108%,105%,112%,100%,105%,97.4%,105%,107%,102%,97.5%,102%,109%,104%
CNC(=O)c1cc(-n2ccc3cc(NC(=O)c4ccc(N5CCOCC5)c(C(F)(F)F)c4)ccc32)ccn1,24.8%,27.7%,79.1%,64.4%,91.2%,77.7%,63.9%,47.1%,45.7%,25.8%,43.8%,76.4%,75.9%,60.6%,38.7%,63.8%,17.7%
O=c1c2cc(F)ccc2sc2c(N3CCNCC3)nc3ccc(F)cc3c12,-46.3% (active),3.1% (active),60.3%,-63.8% (active),84%,36.3%,-84.1% (active),46.6%,4.72% (active),22.2%,79.8%,-94.3% (active),-84.4% (active),-62.9% (active),-61.2% (active),-90.8% (active),-78.4% (active)
COc1cc(OCc2cccc(-c3ccc(C(O)c4nccs4)cc3)c2C)cc(OC)c1CNCCNC(C)=O (centres undefined),85.9%,96.1%,98.5%,91.8%,113%,103%,109%,105%,101%,90.8%,102%,98.5%,97.8%,89.9%,94%,124%,101%
COc1ccc(C(=O)N=Nc2c(O)n(C)c3ccccc23)cc1,80.5%,95.6%,105%,91.9%,87.2%,90.2%,104%,99.5%,91.5%,61.9%,103%,103%,97.3%,61.3%,99.7%,117%,95.5%
COc1cc2cc(Oc3ccc(NC(=O)Nc4cccc(C(F)(F)F)c4)cc3)c(C)nc2cc1OCCN1CCOCC1,9.31% (active),25.1%,109%,20.1%,92%,57.7%,28.6%,86%,45.3%,30.3%,70.8%,30.4%,36.9%,9.35% (active),17.4%,89.2%,29.8%
COc1ccc(S(=O)(=O)n2c3ccccc3n3ncc(-c4nnc(C)o4)c23)cc1,24.7%,45%,30.6%,81.6%,54.4%,34.4%,0.366% (active),27%,-25.1% (active),41.8%,49.5%,-21.9% (active),27%,18.9%,18.4%,17.1%,29.8%
COc1ccc(/C=C(/C#N)n2nnc3cccc(F)c32)cc1,7.75% (active),10.7%,19.7%,29.9%,29%,34.4%,-18.6% (active),-16.4% (active),-29.6% (active),9.54% (active),20.3%,-56.4% (active),11.9%,17.1%,10.1%,36%,5.54% (active)
O=C(Nc1ccc(F)cc1F)c1cc(F)ccc1O,4.78% (active),14.9%,23.3%,21%,4.34% (active),21.4%,1.72% (active),12%,6.3% (active),6.93% (active),8.69% (active),14.6%,20.8%,4.23% (active),12.8%,27.9%,8.7% (active)
CC([C@H]1CCC2C3CCC4C(=O)C(NC=O)=CC[C@]4(C)C3CC[C@@]21C)N(C)C (some centres undefined),54.3%,55.9%,93.2%,6.05% (active),75.8%,37.8%,24.6%,33.6%,57.5%,-12.7% (active),49.5%,-26% (active),-48.5% (active),17.3%,-7.83% (active),19%,17.8%
O=C(Nc1ccc(Cl)cc1F)c1cc(Cl)ccc1O,-21.2% (active),8.56% (active),19.7%,17.9%,9.05% (active),8.98% (active),2.51% (active),-13.9% (active),3.01% (active),0.896% (active),-25.3% (active),-11.4% (active),5.92% (active),2.27% (active),-25.5% (active),8.54% (active),-23.6% (active)
